This is a sample that favours compounds with a hit; in the whole collection about 19% have one here.
Giardia kill = Small Molecules that selectively kill Giardia lamblia: qHTS | Giardia lamblia trophozoite viability | activity change, % at 7.66 µM, hits read low | 340,000 compounds, 0.15% hits | AID 540267, 2011; in the data active = activity change below about -80%; inconclusive = between about -30% and that limit;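 note: parasites exposed to compound for two days anaerobically before the ATP read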
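Giardia lamblia trophozoites (100 cells/well) were incubated with compounds for 48 h at 37 deg C under anaerobic conditions. Viability was read as ATP content by one-step luminescence after 15-30 min at room temperature.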
TDP1 cell CPT = qHTS for Inhibitors of human tyrosyl-DNA phosphodiesterase 1 (TDP1): qHTS in cells in presence of CPT; AID 686979, 2013; Potency, µM (highest dose often 46.2 µM), for inactives: at the top dose activity change, negative = growth inhibition, usual class: inhibitors; 420,000 compounds, 12% hits; chicken DT40 Tdp1-/-;hTDP1 cells + 20 nM CPT, ATP luminescence, 48 h; note: potency is the fitted concentration of half-maximal effect; nearly all actives have a fitted effect of over 55% in size
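Cell growth measured by CellTiter-Glo luminescence after a minimum 48 h, 37 C compound exposure with 20 nM CPT in Tdp1-knockout DT40 cells stably expressing hTDP1, seeded 400/well; qHTS titration format.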
IL-1B inflam inh = qHTS for Inhibitors of Inflammasome Signaling: IL-1-beta AlphaLISA Primary Screen; THP-1 LPS/ATP IL-1B secretion, AlphaLISA, 16 h; active compounds read low; activity change, % at 57.5 µM; 360,000 compounds, 4.7% hits; in the data active = activity change below about -50%; inconclusive = mostly about -30% to -49%
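THP-1 cells pretreated 1 hr with compounds (up to 57.5 uM final), then stimulated with LPS (250 ng/mL final) plus ATP (1.25 mM final); secreted IL-1B measured by AlphaLISA after 16 hr, decreased signal indicating inhibition.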
DT40 TDP1 no CPT = qHTS for Inhibitors of human tyrosyl-DNA phosphodiesterase 1 (TDP1): qHTS in cells in absence of CPT; DT40 Tdp1-/- hTDP1 cells, no CPT, ATP luminescence, 48 h; Potency, µM (top dose mostly 46.2 µM), inactives show at the highest dose activity change, negative = growth inhibition, actives largely listed as inhibitors; 420,000 compounds, 15% hits; note: potency is the fitted concentration of half-maximal effect; nearly all actives have a fitted effect of over 55% in size
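Growth kinetics read by CellTiter-Glo luminescence after ≥48 hr at 37 °C. Cells: DT40 Tdp1-/- stably carrying human TDP1, 400 per well, compound exposure in the absence of CPT (DMSO vehicle).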
ELG1 DNA repair = qHTS screen for small molecules that inhibit ELG1-dependent DNA repair in human embryonic kidney (HEK293T) cells expressing luciferase-tagged ELG1 | HEK293T ELG1-luciferase reporter, luminescence, 16 h; DNA damage induced by 5-fluorouridine | Potency, µM (highest dose often 46.1 µM), for inactives: at the highest dose activity change, negative = inhibition, usual class: inhibitors | 330,000 compounds, 2.3% hits | AID 504467, 2011; note: potency is the fitted concentration of half-maximal effect; nearly all actives have a fitted effect of over 55% in size
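HEK293T cells expressing luciferase-tagged ELG1 (2,000/well) received 5-Fluorouridine plus compound or DMSO for 16 hr at 37 °C. Luciferase was read by ONE-Glo luminescence after 30 min at room temperature.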
TDP1 inh = qHTS Assay for Inhibitors of Tyrosyl-DNA Phosphodiesterase (TDP1) | Tyrosyl-DNA phosphodiesterase 1 (Homo sapiens), Q9NUW8 | recombinant TDP1, AlphaScreen DNA substrate cleavage | Potency, µM (top dose mostly 130 µM), for inactives: top-dose activity change, negative = inhibition, usual class: inhibitors | 350,000 compounds, 0.28% hits | AID 485290, 2010; note: potency is the fitted concentration of half-maximal effect; nearly all actives have a fitted effect of over 40% in size
Target sequence (Q9NUW8 whole entry, looked up): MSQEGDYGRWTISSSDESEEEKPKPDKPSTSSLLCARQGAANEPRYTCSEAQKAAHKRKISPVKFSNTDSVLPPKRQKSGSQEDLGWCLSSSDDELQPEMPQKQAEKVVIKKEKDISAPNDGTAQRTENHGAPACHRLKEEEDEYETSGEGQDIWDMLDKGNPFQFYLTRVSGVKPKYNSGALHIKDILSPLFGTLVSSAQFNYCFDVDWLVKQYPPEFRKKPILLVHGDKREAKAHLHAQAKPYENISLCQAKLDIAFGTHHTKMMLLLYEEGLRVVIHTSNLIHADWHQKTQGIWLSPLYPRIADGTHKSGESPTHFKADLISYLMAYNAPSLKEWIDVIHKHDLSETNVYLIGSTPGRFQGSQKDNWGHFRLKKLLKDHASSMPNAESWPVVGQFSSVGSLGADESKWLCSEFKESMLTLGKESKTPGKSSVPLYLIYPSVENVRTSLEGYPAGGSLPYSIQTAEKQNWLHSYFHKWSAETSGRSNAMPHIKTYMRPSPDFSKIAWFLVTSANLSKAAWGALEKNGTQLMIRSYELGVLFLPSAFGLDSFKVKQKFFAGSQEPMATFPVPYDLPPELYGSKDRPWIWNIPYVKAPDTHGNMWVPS
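Compounds were preincubated with Tdp1 (1 nM final) for 15 min at room temperature before substrate (15 nM final) started a 5 min reaction; beads (10 ug/ml final) were then added for 10 min before AlphaScreen detection.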
Starred values were filed as active, the others as inactive; u = inconclusive; x = not tested or not shown; [ ] = dose if it differs, or a comment. Unless noted, calls come from the whole dose curve; as a rule, active = well fitted curve in the direction sought with a large enough effect; inconclusive = small, poorly fitted or top-dose-only effect, or another doubt; inactive = no such curve, though single readings can be large; an effect the other way counts as inactive or inconclusive. % is set by controls: 0 for no effect and ±100 for the full control effect.

SMILES	Giardia kill	TDP1 cell CPT	IL-1B inflam inh	DT40 TDP1 no CPT	ELG1 DNA repair	TDP1 inh
O=C(NNS(=O)(=O)c1ccc([N+](=O)[O-])cc1)c1cnn(-c2ccccc2)c1-n1cccc1	8	0.46µM*	6	0.46µM*	0%	0%
CNC(=S)N1N=C(c2cccs2)CC1c1ccc(F)cc1 (stereo unspecified)	29	-19%	-51*	-17%	u	x
COc1ccc(-c2ccc(NS(=O)(=O)c3ccc(C(C)=O)cc3)cc2)nn1	x	-28%	x	-22%	x	2%
CCOc1ccc(S(=O)(=O)NCc2csc(C)n2)cc1	-2	-27%	24	-26%	0%	-1%
Cc1nnc(SCC(=O)c2cc(C)n(-c3ccc4c(c3)OCO4)c2C)s1	0	26µM*	-77*	23µM*	u	4%
O=C1CC(SCCc2nc3ccccc3[nH]2)C(=O)N1c1ccc(F)c(Cl)c1 (stereo unspecified)	17	-2%	11	-2%	x	x
COc1cccc(N=Nc2c(N)[nH]n3c(=O)cc(-c4ccccc4)nc23)c1	13	9.2µM*	-2	7.3µM*	6%	5%
C[C@H](CO)N1C[C@H](C)[C@H](CN(C)S(=O)(=O)c2cccs2)Oc2ccc(NC(=O)Nc3ccc4c(c3)OCO4)cc2CC1=O	-4	u	u	16µM*	u	5%
CCC[C@@H]1O[C@@H]2C[C@@H]3[C@H]4CCC5=CC(=O)C=C[C@@]5(C)[C@H]4[C@H](O)C[C@@]3(C)[C@@]2(C(=O)CO)O1	x	x	x	x	x	7%[56.1 µM]
O=C(COc1ccc(Cl)cc1)Nc1ccc(CN2CCOCC2)cc1	-5	-24%	-5	u	u	0%[56.1 µM]
O=C(Nc1cccc(-c2csc(Nc3cccc(C(F)(F)F)c3)n2)c1)c1ccccc1	14	u	4	u	21µM*	4%
Cc1ccccc1S(=O)(=O)N1CC(C(=O)O)=CC[C@H]1c1ccc(Cl)cc1	-20	-10%	36	-7%	-5%	1%
CC(=O)Nc1ccc(NC(=O)c2c(C)nn(-c3ccccc3)c2-n2cccc2)cc1	x	u	x	u	x	0%
CCO[C@H]1OC(C(=O)NCc2nc3ccccc3[nH]2)=C[C@@H](c2cn(C(C)=O)c3ccccc23)[C@@H]1CCCO	-25	u	-14	18µM*	x	x
Cc1cc(=O)n2nc(N3CCCC(C(=O)Nc4ccc(C)c(C)c4)C3)sc2n1 (stereo unspecified)	19	u	u	u	u	x
CN(Cc1ccccc1F)c1nc(-c2cccnc2)nc2ccccc12	11	21µM*	-76*	u	u	2%
Cc1noc(/C=C/c2cccs2)c1S(=O)(=O)N1CCC(C(=O)Nc2ccc(F)c(Cl)c2)CC1	x	13µM*	x	15µM*	x	-2%
CCOc1ccc(N2C(=O)/C(=C/c3ccco3)N(C)C2=S)cc1	3	-27%	8	-21%	15%	3%
CC(=O)c1cccc(NC(=O)COC(=O)c2ccc(S(C)(=O)=O)c([N+](=O)[O-])c2)c1	1	6.3µM*	-89*	10µM*	u	1%
CN(CC(=O)Nc1ccc(Cl)c(C(F)(F)F)c1)S(=O)(=O)c1cnc[nH]1	x	15µM*	12	15µM*	x	x
Cn1c(=O)c2c(nc(N3CCN(Cc4ccccc4)CC3)n2CCCc2ccccc2)n(C)c1=O	7	12µM*	0	18µM*	12µM*	2%
COCCNC(=O)c1c(N)n(/N=C/c2ccc(F)cc2)c2nc3ccccc3nc12	-7	u	-26	u	0%	3%
CCc1ccc(NC(=O)c2ccc(CNS(=O)(=O)c3ccc4c(c3)C(C)(C)C(=O)N4C)cc2)cc1	x	u	x	4.1µM*	x	3%
COc1ccccc1NS(=O)(=O)c1ccc2oc(SC(C)C(=O)N3CCNC3=O)nc2c1 (stereo unspecified)	15	15µM*	u	u	26µM*	0%[56.1 µM]
Cc1c(NC(=O)/C(C#N)=C/c2ccc(-c3cccc(Cl)c3)o2)c(=O)n(-c2ccccc2)n1C	2	u	-12	21µM*	u	4%
SMILES	Giardia kill	TDP1 cell CPT	IL-1B inflam inh	DT40 TDP1 no CPT	ELG1 DNA repair	TDP1 inh
CC(=O)Nc1ccc(S(=O)(=O)NCC(=O)OCC(=O)c2cc(C)n(-c3ccc4c(c3)OCO4)c2C)cc1	-1	-12%	32	8.2µM*	-2%	6%
CCCCCCCCN1C(=O)[C@H](CC(=O)N2CCCCC2)C[C@@]2(C(=O)OC)CCCCC=C12	x	u	u	26µM*	x	x
Nc1ccc[n+](CC(=O)c2ccc(F)cc2)c1	x	14µM*	x	10µM*	x	x
COc1ccc(-n2c(SCC(=O)NC3CCCCC3)nc3c([nH]c4ccccc43)c2=O)cc1	x	u	x	21µM*	x	-2%
COc1ccccc1N1CCN(C(CNS(=O)(=O)c2cc(F)ccc2F)c2cccnc2)CC1 (stereo unspecified)	u	-50%	22	-16%	-2%	8%
CCCn1c(=N)n(CC(=O)c2ccc([N+](=O)[O-])cc2)c2ccccc21	11	u	-53*	23µM*	-14%	-2%
CCCCn1c(-c2ccc(Br)cc2F)nc2c1c(=O)[nH]c(=O)n2CC(C)C	-5	21µM*	-68*	23µM*	u	x
Clc1ccc(Cn2ccc3ccccc32)cn1	11	-18%	52	-22%	-4%	-1%
CCOC(=O)c1cccc(NC(=O)C(CC(C)C)N2Cc3ccccc3C2=O)c1 (stereo unspecified)	x	u	x	u	x	4%
COc1ccccc1Oc1ccc(S(=O)(=O)N2CCOCC2)cc1S(=O)(=O)N1CCOCC1	0	8%	-17	-21%	3%	0%[56.1 µM]
Cc1ccc(CN2C(=O)C(C)Nc3ncnc(N4CCN(c5ccccn5)CC4)c32)cc1 (stereo unspecified)	-8	u	-2	18µM*	u	0%
CS(=O)(=O)N1CCC2(CC1)CN(C(c1ccccc1)c1ccccc1)C2	x	6%	x	-3%	x	x
COc1ccc(NS(=O)(=O)c2ccc3c(c2)N(C(C)=O)CCS3)cc1	18	u	3	u	u	2%
CCOc1ccc(C2C=C(c3ccccc3)Nc3nnnn32)cc1 (stereo unspecified)	-9	-23%	16	u	u	2%
